According to PubChem BioAssay (NCATS):
Records with an inconclusive call do not appear. Entries that show only a call come without a potency. Activity calls are given as the source filed them. Unless noted, the call rests on the fitted dose curve; in most records, active means well fitted curve in the direction sought with a large enough effect; inconclusive means small, poorly fitted or top-dose-only effect, or another doubt; inactive means no such curve, though single readings can be large; an effect the other way counts as inactive or inconclusive. Peptide text beside a SMILES is read from it.

Key:
[1] = target: Cytochrome P450 3A4 (Homo sapiens) (UniProt P08684); assay: qHTS Assay for Inhibitors and Substrates of Cytochrome P450 3A4 (AID 884); further: nearly all actives have a fitted effect of over 50% in size
Outline: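 20 nM human CYP3A4 with 25 uM Luciferin-PPXE (at KM) in 200 mM KPO4, preincubated 10 min with compound; NADPH regeneration started a 60 min RT reaction. Luciferin detected by luminescence, normalized to 57 uM ketoconazole as full inhibition.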

[2] = Confirmation and Secondary Assay for Modulators of Hemoglobin Beta Chain Splicing at IVS2 654 locus (AID 910);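 further: per-well total GFP intensity by laser scanning cytometry after 2-day treatment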
Outline: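 HeLa cells stably carrying EGFP interrupted by mutant beta-globin IVS2-654 intron (CMV-driven) were treated with compound for 2 days at 37C; corrected splicing was scored as total peak GFP intensity per well (488 nm excitation, 500-520 nm emission).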

[3] = Confirmation and Secondary Assay for Modulators of Hemoglobin Beta Chain Splicing at IVS2 705 locus (AID 930);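 further: HeLa cells stably expressing the EGFP-705 splicing reporter; GFP fluorescence per well restored by corrected splicing of the IVS2-705 intron in EGFP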
Outline: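 HeLa EGFP-705 reporter; 500 cells/well, o/n 37C 5% CO2; cpd 2 d; 488 ex/500-520 em laser scan; total peak GFP intensity/well. Ref: 500 nM […] antisense PNA.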

[4] = qHTS Assay for Lipid Storage Modulators (AID 1519; calls by dose curve); details: Drosophila S3 cells, BODIPY lipid droplet/cell ratio, laser cytometry, cells loaded with oleic acid; for activity change, negative = inhibition: at 57.5 µM (top of the series)
Outline: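 Cells seeded at 5,000 per well were treated with compounds over a concentration series and loaded with oleic acid (400 uM, as added). Lipid droplet fluorescence (488 nm excitation, 500-530 nm channel) was read by laser-scanning cytometry and normalized to 20 uM Triacsin C.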

[5] = target: Ubiquitin carboxyl-terminal hydrolase 1 (Homo sapiens) (UniProt O94782); assay: Inhibitors of USP1/UAF1: Pilot qHTS (AID 504865);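 further: rhodamine fluorescence freed from ubiquitin-rhodamine substrate followed over time; top concentration of the series differs between compounds; nearly all actives have a fitted effect of over 35% in size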
Outline: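 Enzyme-free wells gave the negative control, while test wells held 1nM USP1/UAF1 preincubated with compound for 15 min at room temperature. Ub-Rho at 150nM final started the reaction, and fluorescence at 480/540 nm was recorded kinetically.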

[6] = target: Cytochrome P450 3A4 (Homo sapiens) (UniProt P08684); assay: qHTS Assay for Activators of Cytochrome P450 3A4 (AID 885); further: nearly all actives have a fitted effect of over 65% in size
Outline: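 Steps: enzyme/substrate mix dispensed; compound added, 10 min RT; NADPH regeneration solution added, 60 min RT; luciferin detection buffer stops reaction; 20 min later luminescence measured.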

[7] = measured here: cell count channel max response
[8] = measured here: lipid channel max response

Ubiquitin carboxyl-terminal hydrolase 1 (Homo sapiens), sequence (O94782 whole entry, looked up): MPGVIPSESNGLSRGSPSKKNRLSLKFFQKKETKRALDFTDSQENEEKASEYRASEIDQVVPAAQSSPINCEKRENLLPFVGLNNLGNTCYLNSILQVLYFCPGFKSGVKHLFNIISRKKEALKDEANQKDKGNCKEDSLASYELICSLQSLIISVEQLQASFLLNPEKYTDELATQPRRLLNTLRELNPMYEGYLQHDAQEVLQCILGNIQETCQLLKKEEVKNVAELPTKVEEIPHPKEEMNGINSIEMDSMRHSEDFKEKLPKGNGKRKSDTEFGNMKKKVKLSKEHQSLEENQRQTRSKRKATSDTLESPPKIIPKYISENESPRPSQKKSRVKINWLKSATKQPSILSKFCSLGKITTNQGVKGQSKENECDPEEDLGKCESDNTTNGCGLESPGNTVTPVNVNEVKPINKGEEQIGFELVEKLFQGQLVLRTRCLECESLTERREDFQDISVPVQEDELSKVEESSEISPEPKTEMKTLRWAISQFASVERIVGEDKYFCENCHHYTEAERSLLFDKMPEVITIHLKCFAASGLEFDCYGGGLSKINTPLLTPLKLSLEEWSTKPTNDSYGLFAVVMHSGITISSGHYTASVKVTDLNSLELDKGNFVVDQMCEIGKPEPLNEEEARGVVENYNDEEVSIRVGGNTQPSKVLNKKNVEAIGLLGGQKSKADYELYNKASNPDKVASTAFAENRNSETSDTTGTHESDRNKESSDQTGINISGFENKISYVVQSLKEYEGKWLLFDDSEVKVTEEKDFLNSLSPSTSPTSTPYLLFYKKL
Cytochrome P450 3A4 (Homo sapiens), sequence (P08684 whole entry, looked up): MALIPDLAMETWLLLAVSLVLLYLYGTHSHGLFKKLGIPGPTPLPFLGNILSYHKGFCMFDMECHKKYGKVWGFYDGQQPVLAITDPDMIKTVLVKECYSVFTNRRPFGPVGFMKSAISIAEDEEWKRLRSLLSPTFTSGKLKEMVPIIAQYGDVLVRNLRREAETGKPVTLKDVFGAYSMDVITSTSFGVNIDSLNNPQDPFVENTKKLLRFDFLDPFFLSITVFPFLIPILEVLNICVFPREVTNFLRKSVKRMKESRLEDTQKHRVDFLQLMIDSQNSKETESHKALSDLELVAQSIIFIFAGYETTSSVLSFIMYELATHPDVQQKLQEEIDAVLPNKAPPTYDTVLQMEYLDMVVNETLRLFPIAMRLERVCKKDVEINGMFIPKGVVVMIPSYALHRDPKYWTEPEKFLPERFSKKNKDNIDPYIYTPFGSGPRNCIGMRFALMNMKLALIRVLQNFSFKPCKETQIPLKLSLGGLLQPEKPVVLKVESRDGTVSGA

| Structure (SMILES) | Potency [1] | Potency [2] | Potency [3] | activity change, negative = inhibition [4] | max response [4, 7] [%] | max response [4, 8] [%] | Potency [5] | Potency [6] |
| --- | --- | --- | --- | --- | --- | --- | --- | --- |
| C[C@@]12CCC(O)C[C@H]1CCc1ccccc12 (stereo partly drawn) | inactive | inactive | inactive | 1.53% (inactive) | 0.578 | 6.01 | inactive |  |
| CC(C)CC(NC(=O)CN)C(=O)NC(Cc1ccccc1)C(=O)O (stereo not drawn) (H-Gly-Leu-Phe-OH; configuration not given here) | inactive | inactive | inactive | 6.28% (inactive) | 3.97 | 11.6 | inactive |  |
| CC(=O)OC1CC(OC(C)=O)[C@]2(C)C(CC(=O)[C@]3(C)C2CC[C@@]2(C)C(C(=O)O)OC(=O)C4OC423)C1(C)C (stereo partly drawn) |  | inactive | inactive | 3.41% (inactive) | 10.8 | 15.4 | inactive | inactive |
| S=c1ccss1 |  | inactive | inactive | 7.62% (inactive) | 5.82 | 13.7 | inactive | inactive |
| CC12CCC3C(CC3(C)C)C(C)(CCC1=O)O2 (stereo not drawn) | inactive | inactive | inactive | 8.76% (inactive) | 19 | 26.9 | inactive |  |
| C#C[C@@]1(O)CCC2C3CCC4=CC(=O)CCC4C3CC[C@@]21CC (stereo partly drawn) |  | inactive | inactive | 8.95% (inactive) | 17.8 | 32.9 | inactive | inactive |
| C=C1CCC(=O)C(C)CCC2C1CC2(C)C (stereo not drawn) |  | inactive | inactive | 1.2% (inactive) | 13.1 | 14.5 | inactive | inactive |
| CCCCCC1C(=O)CCC1CC(=O)OC (stereo not drawn) | inactive | inactive | inactive | 7.58% (inactive) | 6.16 | 16 | inactive |  |
| COC(=O)c1cc(OC)c(=O)c2c(OC)c(OC)ccc2c1 |  | inactive | inactive | 6.06% (inactive) | -2.75 | 7.78 | inactive | inactive |
| COc1ccc(-c2coc3c(O)c(OC)ccc3c2=O)cc1 |  | inactive | inactive | 2.6% (inactive) | 25.3 | 28.5 | inactive | inactive |
| CCOC(=O)C(Cc1ccc(O)cc1)NC(C)=O (stereo not drawn) |  | inactive | inactive | 7.38% (inactive) | 6.37 | 13.9 | inactive | inactive |
| CC1(C)CC2C1CC[C@]1(C)CCC3C(C(=O)O)CC(=O)O[C@]32C1 (stereo partly drawn) | inactive | inactive | inactive | 3.56% (inactive) | 4.93 | 10.6 | inactive |  |
| COc1cc(O)c(C)c(O)c1 |  | inactive |  | 1.69% (inactive) | 3.91 | 5.62 | inactive | inactive |
| CS(=O)(=O)c1ccc(C(O)C(CO)NC(=O)C(Cl)Cl)cc1 (stereo not drawn) | inactive | inactive | inactive | 6.29% (inactive) | 3.52 | 13.6 | inactive |  |
| Nc1ncnc2c1nc(Cl)n2C1OC(CO)C(O)C1O (stereo not drawn) | inactive | inactive | inactive | 3.24% (inactive) | 5.55 | 12.1 | inactive |  |
| COc1cc(OC)c(C(C)=O)c(O)c1C |  | inactive | inactive | 17% (inactive) | 5.25 | 27.6 | inactive | inactive |
| COC(=O)CC1C(C)(C)C2(O)OC34CC2C(=O)[C@@]1(C)C3CC[C@]1(C)C4=CC(=O)OC1c1ccoc1 (stereo partly drawn) |  | inactive | inactive | 4.29% (inactive) | -0.136 | 8.19 | inactive | inactive |
| C=C1CCC(C2CC(=O)OC2=O)C(=O)CCC2C1CC2(C)C (stereo not drawn) | inactive | inactive | inactive | 4.44% (inactive) | 19.1 | 26.1 | inactive |  |
| CC(C)(O)C1CC[C@@]2(C)C3CCC4[C@@]5(C)CCCC(C)(C)C5C(O)C[C@]4(C)[C@]3(C)CC[C@@H]12 (stereo partly drawn) | inactive | inactive | inactive | 5.94% (inactive) | 19.9 | 27.3 | inactive |  |
| CC1(C)CCCC2(C)C3C(O)CC2(C)C(O)C31 (stereo not drawn) |  | inactive | inactive | 1.58% (inactive) | -2.66 | -0.711 | inactive | inactive |
| COc1cc(O)cc(OC)c1OC |  | inactive | inactive | 1.28% (inactive) | -14 | -12.4 | inactive | inactive |
| C#C[C@]1(O)CCC2C3CCC4=Cc5oncc5C[C@@]4(C)C3CC[C@@]21C (stereo partly drawn) |  | inactive | inactive | 9.19% (inactive) | 9.5 | 21.9 | inactive | inactive |
| CCOC(=O)c1c(C)cc(O)c(C=O)c1O |  | inactive |  | 7.6% (inactive) | -4.41 | 3.24 | inactive | inactive |
| CC1(C)C[C@@H]2C(=O)CCC3O[C@@]3(C)CCC21 (stereo partly drawn) |  | inactive | inactive | 3.76% (inactive) | 20.7 | 26.4 | inactive | inactive |
| C=C1C(N)CC2CC1C2(C)C (stereo not drawn) | inactive | inactive | inactive | 1.08% (inactive) | 14 | 14.9 | inactive |  |
